Cruzain inh Det: blocks cruzain activity in presence of Triton detergent. actives 0.43% (n = 200,000). purified cruzain, Z-FR-AMC fluorescence, 0.01% Triton. Potency, µM, for the others: max response, negative = inhibition, most hits filed as inhibitors. P25779;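 further: potency means the concentration at half of the fitted maximal effect; plate controls were neutral wells for no effect and buffer without enzyme for full effect; nearly all actives have a fitted effect of over 40% in size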
Target sequence (P25779 123-467 limits assumed): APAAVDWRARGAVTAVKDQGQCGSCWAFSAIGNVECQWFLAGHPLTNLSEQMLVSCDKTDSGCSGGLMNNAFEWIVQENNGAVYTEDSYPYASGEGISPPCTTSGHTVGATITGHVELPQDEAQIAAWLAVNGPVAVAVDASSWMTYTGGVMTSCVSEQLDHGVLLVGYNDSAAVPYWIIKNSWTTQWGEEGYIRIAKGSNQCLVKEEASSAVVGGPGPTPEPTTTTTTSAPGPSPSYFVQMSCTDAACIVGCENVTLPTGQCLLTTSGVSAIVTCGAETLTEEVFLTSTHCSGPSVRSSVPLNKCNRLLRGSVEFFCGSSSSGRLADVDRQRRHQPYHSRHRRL
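Detergent-containing run (0.01% Triton X-100) in acetate buffer pH 5.5 with 5 mM DTT: enzyme at 1.5 nM final, 15 min compound preincubation at room temperature, then 2 uM Z-FR-AMC substrate. Activity taken as 60 s fluorescence increase at 360/450 nm.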
Cruzain inh noDet: cruzain (T. cruzi) inhibition without detergent | P25779 | purified cruzain, Z-FR-AMC fluorescence, no detergent | Potency, µM, for the others: max response, negative = inhibition, actives largely listed as inhibitors | actives 2.3% (n = 200,000);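 further: potency means the concentration at half of the fitted maximal effect; plate controls were enzyme without inhibitor for no effect and buffer without enzyme for full effect; nearly all actives have a fitted effect of over 40% in size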
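Purified cruzain at 1.5 nM, pre-incubated 15 min with compound at room temperature in 100 mM sodium acetate pH 5.5, 5 mM DTT, 0.00005% Triton X-100. Reaction started with 2 uM Z-FR-AMC; AMC fluorescence increase over 60 s gives rate.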
NS1 function inh: influenza NS1 inhibition. actives 0.4% (n = 270,000). Potency, µM (doses to about 46.1 µM), for inactives: top-dose activity, positive = more growth; calls by dose curve; further: potency means the concentration at half of the fitted maximal effect; actives are rising curves; nearly all actives have a fitted effect of over 50% in size
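S. cerevisiae expressing influenza A NS1, grown in glucose, washed, then diluted 1:100 into pH 6.0 -URA galactose medium with 23 nl compound. Growth recovery read as OD600; NS1-free strain serves as control.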
Flu NS1 inh: influenza NS1 function inhibition validation. shares compounds with NS1 function inh. influenza NS1 function cell assay, 15-point titration. activity change, negative = inhibition, % at 32.9 µM. 1,400 tested, under 10 active. AID 492980; calls by dose curve; further: 0% is about no effect
PR8 titer: influenza virus titer reduction, NS1 project | shares compounds with NS1 function inh | MDCK infected influenza A/PR/8/34, virus titer TCID50; active compounds read low | virus titer (log TCID50), log10 TCID50 at 5 µM | actives 30% (n = 95); call rule not given here
Active calls of the source: *; ? = inconclusive; . = not tested or not shown. The entries come from a sample that favours hits as a whole. Unless noted, the call rests on the fitted dose curve; in most records, active means well fitted curve in the direction sought with a large enough effect; inconclusive means small, poorly fitted or top-dose-only effect, or another doubt; inactive means no such curve, though single readings can be large; an effect the other way counts as inactive or inconclusive.

SMILES	Cruzain inh Det	Cruzain inh noDet	NS1 function inh	Flu NS1 inh	others
CCc1ccc(-n2c(C)nnc2SCc2nc(-c3ccc(OC)cc3)no2)cc1	-7%	24%	.	.
O=C(Nc1ncc([N+](=O)[O-])s1)C1CCN(S(=O)(=O)c2cnc[nH]2)CC1	-2%	2%	11%	.
COc1ccc(Nc2nc(C)c(-c3ccccc3)s2)cc1	-14%	7%	-18%	.
Cc1ccc(CSc2nnc(-c3ccccc3N)c(=O)[nH]2)cc1	-7%	2%	11µM*	-35
O=C(OC(C(=O)NCC1CCCO1)c1ccc(F)cc1)c1ccco1 (stereo unspecified)	-6%	0%	-5%	.
CC(C)C[C@@H](CC(=O)N[C@H](CC(=O)N[C@@H]1CCNC[C@H]1C(=O)N[C@H](CC(=O)N[C@@H](CCC(=O)O)CC(=O)O)Cc1c[nH]c2ccccc12)C(C)C)NC(=O)[C@@H]1CNCC[C@H]1N	1%	-6%	.	.
Cc1ccc2cc(CN(Cc3ccco3)C(=S)NCC3CCCO3)c(=O)[nH]c2c1C (stereo unspecified)	-7%	9%	9%	.
COc1cc(C(=O)NCCc2ccc(S(N)(=O)=O)cc2)cc(OC)c1OC	4%	-11%	?	1
O=C(Nc1ccccc1C(=O)O)c1cccc(NS(=O)(=O)c2ccc(Br)cc2)c1	.	.	7.9µM*	33
COc1cccc(CNC(=O)CCC2CCCN(C(=O)CCC(F)(F)F)C2)c1 (stereo unspecified)	.	.	0%	.
Cc1ccc(S(=O)(=O)c2c(C(=O)c3ccccc3)cnc3cc4c(cc23)OCCO4)cc1	-5%	?	16µM*	8
Cc1ccc(NS(=O)(=O)c2cccc(C(=O)NCCc3c[nH]c4ccccc34)c2)c(C)c1	-10%	-17%	11µM*	32
COc1cc(-c2cc(-c3ccccc3)nc(SCC(=O)O)c2C#N)cc(OC)c1OC	.	.	1%	.
CCNc1ncc2nc(C)c(=O)n(CCC#N)c2n1	-26%	?	.	.
CC1CCCC(C)N1C(=O)CSc1nnc(NC(=O)Cc2cccs2)s1 (stereo unspecified)	2%	4%	-2%	.
CCN(CC)C(=O)CSc1nc2ccccc2c(=O)n1-c1ccccc1OC	-2%	6%	35µM*	-6
COc1cc(OC)cc(C(=O)NC(=S)Nc2ccc3[nH]c(=O)[nH]c3c2)c1	.	.	15%	.
Cc1n[nH]c(C)c1CCc1nc2c3ccccc3nc(SCC(N)=O)n2n1	6%	9%	3.2µM*	-7
COc1ccc(-c2cc(C(=O)N/N=C/c3ccc4c(c3)OCO4)c3ccccc3n2)c(OC)c1	-4%	?	3%	.
Cc1nc(SCC(=O)Nc2ccc(Br)cc2)[nH]c(=O)c1Cc1ccccc1	-2%	6%	.	.
CCN(Cc1ccccc1)S(=O)(=O)c1csc(C(N)=O)c1	.	.	-1%	.
CCOC(=O)N1CCN(C(=O)c2ccc(Cl)c(S(=O)(=O)N3CCCC3)c2)CC1	.	.	-7%	.
CC(=O)Nc1ccc(NC(=O)C(C)OC(=O)c2ccc(OCc3c(C)noc3C)cc2)cc1 (stereo unspecified)	-7%	?	-3%	.
O=c1c2c3nc4ccccc4nc3n(Cc3ccccc3)c2ncn1Cc1ccco1	?	?	16µM*	-14
COc1nc(-c2ccc(Cl)cc2)ccc1-c1noc(-c2ccncc2)n1	.	.	-11%	.
SMILES	Cruzain inh Det	Cruzain inh noDet	NS1 function inh	Flu NS1 inh	others
NNC(=O)c1csc(CS(=O)(=O)c2ccc(Cl)cc2)n1	.	.	1%	.
CCc1cc2c(=O)n(Cc3ccco3)c(SCC(=O)N3CCCc4ccccc43)nc2s1	-6%	?	7.1µM*	5
O=C1C=C(N2CCCCCC2)C(=O)N1c1ccc(Cl)cc1	.	.	-1%	.
Cc1ccc(-c2csc(NC(=O)CSc3nc(C)cs3)n2)cc1	-2%	-7%	8%	.
C/C(=N\NC(=O)c1c(Cl)cnn1C)c1cccc(NC(=O)c2ccc(C)cc2)c1	.	.	-13%	.
CCc1ccc(NC(=O)CNC(=O)c2cn(-c3ccccc3OC)c(=O)c3ccccc23)cc1	-4%	27%	11µM*	30	PR8 titer=8.5
CCOc1ccc(CCNC(=O)C2CCCN(S(=O)(=O)c3c(C)n[nH]c3C)C2)cc1OCC (stereo unspecified)	-10%	?	2.5µM*	-27
COc1ccc(OC)c(CNC(=O)c2ccc3c(c2)c(C)c(C)n3C)c1	-2%	?	.	.
Cc1ccc2oc(-c3ccc(C)c(NC(=S)NC(=O)c4cccs4)c3)nc2c1	-1%	?	10%	.
CSc1ccccc1OCc1cc(C(=O)N2CCc3[nH]cnc3C2c2ccccn2)no1 (stereo unspecified)	.	.	9%	.
CCn1c2ccccc2c2cc(NC(=O)COc3ccccc3OC)ccc21	-1%	7%	19%	.
O=C(c1ccc(F)cc1)N1CCN(c2ccc([N+](=O)[O-])c(N3CCCCC3)c2)CC1	-9%	-1%	-17%	.
